This is a sample that favours compounds with a hit; in the whole collection about 4.6% have one here.
D1 antag: antagonists of human D1 dopamine receptor. P21728. HEK293 TREx D1 cells, calcium flux, dopamine EC80; hits give low values. activity change, negative = inhibition, % at 10 µM. 3.2% of 360,000 active; in the data active = activity change below about -30%; also: % is scaled to controls: 0 for no effect and ±100 for the full control effect
Target sequence (P21728 whole entry, looked up): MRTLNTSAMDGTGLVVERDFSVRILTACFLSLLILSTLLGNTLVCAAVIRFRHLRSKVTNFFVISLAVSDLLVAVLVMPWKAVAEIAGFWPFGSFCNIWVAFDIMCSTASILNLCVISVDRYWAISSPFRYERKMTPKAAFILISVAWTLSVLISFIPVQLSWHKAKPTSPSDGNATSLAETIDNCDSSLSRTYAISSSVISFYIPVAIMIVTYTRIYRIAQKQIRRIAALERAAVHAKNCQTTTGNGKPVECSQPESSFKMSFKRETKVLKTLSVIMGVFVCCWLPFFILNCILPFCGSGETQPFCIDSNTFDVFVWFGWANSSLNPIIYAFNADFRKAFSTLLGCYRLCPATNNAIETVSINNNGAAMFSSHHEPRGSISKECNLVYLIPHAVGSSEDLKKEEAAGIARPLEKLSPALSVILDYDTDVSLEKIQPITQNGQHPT
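Cells carrying a force-coupled, tetracycline-inducible human D1 receptor report calcium flux. Each well gets a 10 s baseline, compound with 180 s monitoring, then an EC80 dopamine stimulus with a second 180 s kinetic read.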
D1 agonist: agonists of human D1 dopamine receptor | P21728 | HEK293 T-REx D1 cells, calcium flux, agonist mode | 1% of 360,000 active | AID 504660 | activation, % at 2 µM; also: 0% is about no effect
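Agonism was scored from calcium flux recorded over 180 s (1 read/s) after pintool compound addition, following a 10-cycle baseline. Cells were inducible force-coupled HEK293 TREx D1, plated overnight at 30 C and loaded with no-wash calcium dye.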
TRHR PAM: TRH receptor (human) allosteric enhancement; P34981; AID 493056; TRHR cells, fluo-8 calcium fluorescence, EC20 TRH enhancement; enhancement, % at 2 µM; 0.66% of 360,000 active; in the data active = enhancement above about 30%; also: 0% is about no effect
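TRHR-expressing cells loaded with fluo-8 calcium dye were read kinetically (ex 480/em 530) during compound addition, then stimulated with an EC20 of TRH (10 nM final). Enhancement of the Gq-mediated intracellular calcium response was scored.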
TRHR ag: agonists of human TRH receptor. 0.18% of 360,000 active. P34981. TRHR cells, calcium flux fluo-8, FDSS agonist mode. activation, % at 2 µM; also: 0% is about no effect
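Agonist-mode FDSS calcium read (Ex 480/Em 530, 1 s cycles) in 1536-well TRHR cells with fluo-8 dye, after 10-cycle baseline and 23 nL compound addition; TRH at EC20 (10 nM final) added afterwards for the enhancer phase.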
D1 potentiator: potentiators of human D1 dopamine receptor; P21728; HEK293 TREx D1 cells, calcium flux, dopamine EC20 potentiation; potentiation, % at 10 µM; 0.036% of 360,000 active; AID 504651; in the data active = potentiation above about 30%; also: 0% is about no effect
* marks the source's active call; other numbers are inactive results; . = no result given. Rule as the data show it, unless noted: active = activation above about 30%; inactive = the rest.

SMILES | D1 antag | D1 agonist | TRHR PAM | TRHR ag | D1 potentiator
CC(C)c1nn2c(=O)cc(COC(=O)c3cccs3)nc2s1 | 25 | 2 | 1 | 1 | -3
Cc1cc2c(s1)c1cnn(Cc3c(Cl)cccc3Cl)c(=O)c1n2C | 20 | -1 | 3 | -1 | 9
O=C(CN1c2ccccc2Sc2ccccc21)NNC(=O)Nc1ccc(Cl)cc1 | -36* | 0 | 37* | 0 | -11
Cc1ccc(-c2cnc(SCCNC(=O)c3ccco3)[nH]2)cc1 | -9 | 4 | 31* | 0 | -4
COc1ccc(C2/C=C\CN(S(=O)(=O)c3ccc4ccccc4c3)CC(=O)N2Cc2ccc(F)cc2)cc1 (stereo unspecified) | -1 | 12 | 6 | 1 | 0
COc1ccc(OC)c(CN2CCN(C(=O)CN3C(=O)NC4(CCCC4)C3=O)CC2)c1 | -13 | 2 | 2 | 0 | -2
CSc1cccc(NC(=O)C2CCCN(S(=O)(=O)c3ccc4c(c3)CCCN4C(C)=O)C2)c1 (stereo unspecified) | -32* | 0 | -1 | 0 | -1
COc1ccc2c(c1)CC(C(=O)Nc1cc(Cl)ccc1C)CO2 (stereo unspecified) | -6 | 2 | 6 | -1 | -3
COc1ccc(C(=O)C2CCCN(Cc3sc(N4CCCC4)nc3Cl)C2)c(OC)c1 (stereo unspecified) | -41* | 7 | -5 | -1 | -3
CC(C)CC(=O)NC(NC(=S)Nc1sc2c(c1C#N)CCCC2)C(Cl)(Cl)Cl (stereo unspecified) | -32* | 13 | -6 | 0 | -7
COc1cc(C(=O)NCC(c2cccnc2)N2CCc3ccccc32)cc(OC)c1OC (stereo unspecified) | 8 | 6 | -4 | 1 | -1
Cc1ccc(Cl)cc1NC(=O)COC(=O)CC(C)(C)CC1=NS(=O)(=O)c2ccccc2N1 | 13 | 6 | 1 | 0 | -3
CCCCSCCCNC(=O)c1cn(CC)c2ccc(S(=O)(=O)N(C)C3CCCCC3)cc2c1=O | 10 | 12 | -3 | 2 | 6
Cc1ccc2c(c1)N(C(=O)CCC(=O)NCCCN1CCOCC1)CC(C)O2 (stereo unspecified) | 1 | 1 | 1 | 0 | -13
COc1cccc(N2CCN(C(=O)c3ccc(CS(=O)Cc4ccccc4Cl)o3)CC2)c1 (stereo unspecified) | -10 | 0 | 1 | -1 | -4
Cc1ccc2nc(/C(C#N)=C/c3ccc(O)c(O)c3)[nH]c2c1 | -20 | 7 | 8 | 15 | -3
CC1=CC2=NC(=O)/C(=C\c3cc(C)n(-c4cccc(Cl)c4)c3C)C(=N)N2O1 | 5 | 1 | -2 | 0 | 3
CN(Cc1ccccc1)C(=O)C(C(=O)c1ccc(F)cc1)n1cc(Cl)ccc1=O (stereo unspecified) | -24 | 1 | -6 | 0 | -1
CCCN1CC=C2C(C#N)=C(N)C(C#N)(C#N)C(c3cccc(OC)c3OC)C2C1 (stereo unspecified) | -3 | 34* | 4 | 7 | 0
Cc1ccc(OCCSc2nc3ccccc3n2CC(=O)N2CCOCC2)cc1 | -20 | 19 | 6 | -1 | -4
CC1(C)CC(=O)C2=C(C1)OC(N)=C(C#N)C2c1cc2c(cc1[N+](=O)[O-])OCO2 (stereo unspecified) | -33* | 1 | 0 | 1 | -2
Cc1cccc(CSc2nc3c(c(-c4cccs4)c2C#N)CN(C)CC3)c1 | -38* | 10 | -5 | 2 | 1
CCc1ccc(NC(=O)CSc2nc3c(sc4ccccc43)c(=O)n2CCCOC)cc1 | 2 | 1 | 6 | 0 | 1
CC(=O)COc1coc(CN2CCN(c3ccc(F)cc3)CC2)cc1=O | -1 | 1 | 31* | 0 | -2
O=C(NC(=S)NCc1cccnc1)c1cc2ccccc2o1 | -3 | 6 | -4 | 0 | 2
SMILES | D1 antag | D1 agonist | TRHR PAM | TRHR ag | D1 potentiator
Cn1cc(S(=O)(=O)CC(=O)N2CCCc3ccccc32)c2ccccc21 | -84* | 0 | 0 | 0 | .
COc1ccc(-c2cc3nc(C)c(CCC(=O)N4CCN(c5cccc(Cl)c5)CC4)c(C)n3n2)c(OC)c1 | 0 | 3 | 4 | 0 | -3
COc1ccc(CNCc2ccc3ccccc3c2)c(OC)c1 | -20 | 34* | 10 | 1 | -4
C#CCOCCOCCOCCNc1nc(N2CCN(C(=O)CCCCCCCCCCNC(=O)[C@H](CCCCN)n3cc(C)nn3)CC2)nc(N2CCN(C(=O)CCCCCCCCCCNC(=O)[C@@H]([C@H](C)CC)n3cc(CCCCCN)nn3)CC2)n1 | 184 | 30 | 6 | 4 | 40*
Cc1ccc(NC(=O)COc2coc(CN3c4ccccc4CC3C)cc2=O)c(C)c1 (stereo unspecified) | -14 | 3 | 3 | 0 | -11
O=C(Nc1ccc2c(c1)OCCO2)C1CCCN(S(=O)(=O)c2cccc3nsnc23)C1 (stereo unspecified) | -36* | 0 | 19 | 0 | 38*
O=C(CCNS(=O)(=O)c1ccccc1F)N1CCN(C/C=C/c2ccccc2)CC1 | -9 | 5 | 2 | 0 | -2
O=C(NCCCN1CCN(c2ccccc2)CC1)c1sc2ncccc2c1-n1cccc1 | -22 | 0 | 0 | -1 | -5
CCOc1ccccc1NC(=O)N(Cc1ccc(C)o1)C1CCN(C(C)=O)CC1 | 4 | 0 | 10 | 0 | -1
O=C(c1n[nH]c2ccccc12)N1CCOCC1 | . | -1 | -24 | 0 | -8
O=C(N/N=C\c1ccc2c(c1)OCO2)c1ccco1 | 8 | 0 | 1 | 0 | -10
C=CCc1ccccc1OCCNCCCOC | -46* | 8 | 7 | 0 | -10
COc1cc(OC)cc(C(=O)NC2CC3CCC(C2)N3C)c1 (stereo unspecified) | -54* | 1 | 1 | 1 | -14
Cc1ccccc1NC(=O)Cn1c([N+](=O)[O-])cnc1C | -47* | 0 | -3 | 1 | -4
COc1cc(OC)c(NC(=O)Nc2cccc(OCc3cc(=O)n4ccccc4n3)c2)cc1Cl | -40* | 2 | 1 | 0 | -6
COC(=O)c1ccc2nc(C)cc(Nc3ccccc3C)c2c1 | -33* | 3 | -3 | -1 | -2
COc1ccc(CNC(=O)Cc2c(C(=O)O)c(C)cn2C)cc1 | -9 | 3 | 1 | 0 | 6
O=C(NCc1cc(C(F)(F)F)ccc1F)C1CCC(=O)N(C2CC2)C1 (stereo unspecified) | -36* | 2 | -8 | 0 | 0
CN1CCN(NC(=O)c2ccc(Cl)c(S(=O)(=O)Nc3ccc(Cl)cc3)c2)CC1 | -38* | 2 | -4 | 0 | -17
COc1cc(F)ccc1CN1CCC(C(=O)Nc2ccc(Oc3ccccc3)nc2)CC1 | -7 | 47* | 3 | 1 | -3
Cn1c(=O)c2c(ncn2Cc2ccccc2)n(C)c1=O | 4 | 3 | -4 | 1 | 5
CCN(CC)c1ccc2cc(C(=O)Nc3ccccn3)c(=O)oc2c1 | -6 | 30 | -8 | 37* | 2
O=C(Nc1ccc(N2CCOCC2)cc1)c1ccc2nc(-c3ccco3)c(-c3ccco3)nc2c1 | -18 | 3 | -3 | 0 | -2
Cc1cc2c(s1)c1cnn(Cc3ccc(Cl)c(F)c3)c(=O)c1n2C | -2 | 5 | 3 | 0 | 4
COc1cc(OC)c2c(OC)cccc2n1 | -82* | 0 | -10 | 0 | -4
COc1cccc(NC(=O)N(Cc2cc3cc(C)cc(C)c3[nH]c2=O)CC2COCCO2)c1 (stereo unspecified) | -32* | 0 | 5 | -1 | 2
CCOC(=O)c1cc2c(=O)n3ccccc3nc2n(Cc2ccco2)c1=NC(=O)c1c(F)cccc1Cl | -12 | 2 | 0 | 2 | 0

Screening results from PubChem BioAssay.
